# Laboratory results reported in the supplement of paper PMC9262897, “Low-cost anti-mycobacterial drug discovery using engineered E. coli” (Nature Communications, 2022).
# Where a name gives a salt, the structure may show the parent alone. ± gives the standard deviation of the averaged measurements.
# Tests used:
# Test in all cases: growth (OD600 after 10 h); higher = more growth (less inhibition)
# [1] = system: E. coli TESEC Alr+ wild-type control; details: compound 0.1 mM; raw OD600 reference: median of DMSO wells 0.241, cell-free background 0.041
# Experimental: (§1)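 TESEC Mtb Alr E. coli, or the Alr+ wild-type control, in 384-well plates with Prestwick library compounds at 0.1 mM and 1% DMSO, across arabinose induction levels of 1E3 to 1E7 nM. Growth is read as OD600 after 10 h at 37 °C in triplicate biological replicates.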
# E. coli TESEC Mtb Alr [2] = details: compound 0.1 mM
# Experimental: as §1
# E. coli TESEC Mtb Asd = details: compound 0.1 mM
# Experimental: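 TESEC E. coli strains in which the native enzyme is deleted and replaced by arabinose-inducible Mtb Asd, DapB, CysH or TrpD, each grown in its selective medium. Strains were screened against the Prestwick library at 0.1 mM and 1% DMSO in 384-well format at low and high arabinose induction. Growth is read as OD600 after 10 h in triplicate.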
# [3] = system: E. coli TESEC Alr+ wild-type control; details: compound 0.1 mM; raw OD600 reference: median of DMSO wells 0.49, cell-free background 0.052
# Experimental: (§2)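 TESEC Mtb Alr E. coli (ΔaraC ΔtolC ΔentC Δalr ΔdadX, arabinose-inducible Mtb Alr) or the Alr+ wild-type control strain, grown in defined M9-fructose medium without D-alanine in 96-well plates with Prestwick library compounds at 0.1 mM and 1% DMSO. Low Alr induction is 0.1 µM arabinose and high induction is 10 mM arabinose.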
# E. coli TESEC Mtb Alr [4] = details: compound 0.1 mM; remark: listed apart in the source
# Experimental: as §2
# [5] = arabinose 1000 nM, raw OD600 reference: median of DMSO wells 0.294, cell-free background 0.041
# [6] = arabinose 10000 nM, raw OD600 reference: median of DMSO wells 0.264, cell-free background 0.041
# [7] = arabinose 100000 nM, raw OD600 reference: median of DMSO wells 0.201, cell-free background 0.041
# [8] = arabinose 1000000 nM, raw OD600 reference: median of DMSO wells 0.193, cell-free background 0.041
# [9] = arabinose 10000000 nM, raw OD600 reference: median of DMSO wells 0.146, cell-free background 0.041
# [10] = arabinose induction (level): High, raw OD600 reference: median of DMSO wells 0.331, cell-free background 0.041
# [11] = arabinose induction (level): Low, raw OD600 reference: median of DMSO wells 0.417, cell-free background 0.041
# [12] = arabinose 100 nM, raw OD600 reference: median of DMSO wells 0.413, cell-free background 0.052
# [13] = arabinose 10000000 nM, raw OD600 reference: median of DMSO wells […], cell-free background 0.052
Structure (SMILES),growth [1],growth (E. coli TESEC Mtb Alr [2]; [5]),growth (E. coli TESEC Mtb Alr [2]; [6]),growth (E. coli TESEC Mtb Alr [2]; [7]),growth (E. coli TESEC Mtb Alr [2]; [8]),growth (E. coli TESEC Mtb Alr [2]; [9]),growth (E. coli TESEC Mtb Asd; [10]),growth (E. coli TESEC Mtb Asd; [11]),growth [3],growth (E. coli TESEC Mtb Alr [4]; [12]),growth (E. coli TESEC Mtb Alr [4]; [13])
CC[C@]12CCCN3CCc4c(n(c5ccccc45)C(=O)C1)[C@@H]32 [Eburnamonine (-)],0.182 ± 0.0061,0.238 ± 0.0081,0.257 ± 0.0031,0.144 ± 0.0086,0.124 ± 0.004,0.135 ± 0.0057,0.119 ± 0.0043,0.27 ± 0.095,0.544 ± 0.059,0.393 ± 0.012,0.277 ± 0.015
CC(C)/N=c1\cc2n(-c3ccc(Cl)cc3)c3ccccc3nc-2cc1Nc1ccc(Cl)cc1 [Clofazimine],0.158 ± 0.004,0.231 ± 0.016,0.154 ± 0.037,0.225 ± 0.023,0.0638 ± 0.0033,0.168 ± 0.013,0.247 ± 0.053,0.337 ± 0.11,0.154 ± 0.012,0.395 ± 0.031,0.06873 ± 0.00031
Nc1ccn([C@H]2CC[C@@H](CO)O2)c(=O)n1 [Zalcitabine],0.246 ± 0.0044,0.2977 ± 0.0013,0.279 ± 0.014,0.198 ± 0.035,0.172 ± 0.0063,0.1518 ± 0.00067,0.288 ± 0.037,0.407 ± 0.035,0.4783 ± 0.0003,0.409 ± 0.016,0.353 ± 0.02
O=C(O)[C@H]1/C(=C/CO)O[C@@H]2CC(=O)N21 [Clavulanate potassium salt],0.155 ± 0.0016,0.0502 ± 0.0035,0.0477 ± 0.0036,0.0582 ± 0.0016,0.195 ± 0.0057,0.0991 ± 0.0015,0.535 ± 0.033,0.387 ± 0.062,0.04737 ± 0.00042,0.0839 ± 0.04,0.101 ± 0.017
C#C[C@]1(OC(C)=O)CC[C@H]2[C@@H]3CCC4=CC(=NO)CC[C@@H]4[C@H]3CC[C@@]21CC (mixture of isomers) [Norgestimate],0.134 ± 0.0062,0.123 ± 0.0052,0.0585 ± 0.0036,0.136 ± 0.0049,0.0563 ± 0.0053,0.111 ± 0.0098,0.0829 ± 0.015,0.0714 ± 0.019,0.185 ± 0.0039,0.263 ± 0.013,0.0794 ± 0.012
O=C1c2c(O)ccc(O)c2C(=O)c2c(NCCNCCO)ccc(NCCNCCO)c21 [Mitoxantrone dihydrochloride],0.355 ± 0.0023,0.3551 ± 0.0031,0.3438 ± 0.0024,0.3501 ± 0.0014,0.3506 ± 0.001,0.3496 ± 0.0028,0.36 ± 0.0066,0.3445 ± 0.0031,0.259 ± 0.051,0.231 ± 0.0097,0.292 ± 0.025
CCCCOc1ccc(CC(=O)NO)cc1 [Bufexamac],0.204 ± 0.0088,0.247 ± 0.014,0.243 ± 0.0037,0.202 ± 0.025,0.118 ± 0.0015,0.0983 ± 0.0016,0.33 ± 0.0049,0.418 ± 0.034,0.437 ± 0.031,0.4 ± 0.018,0.284 ± 0.0052
O=C(Oc1cccc2cccnc12)c1ccccc1 [Benzoxiquine],0.222 ± 0.0051,0.264 ± 0.016,0.28 ± 0.0036,0.172 ± 0.014,0.198 ± 0.011,0.14 ± 0.01,0.316 ± 0.12,0.289 ± 0.017,0.505 ± 0.036,0.368 ± 0.016,0.281 ± 0.01
CC(C)[N+](C)(CCOC(=O)C1c2ccccc2Oc2ccccc21)C(C)C [Propantheline bromide],0.169 ± 0.0072,0.231 ± 0.025,0.269 ± 0.0034,0.155 ± 0.0034,0.153 ± 0.0025,0.132 ± 0.0019,0.233 ± 0.051,0.417 ± 0.047,0.644 ± 0.057,0.406 ± 0.011,0.32773 ± 0.00025
CC(=O)N(O)CCCCCNC(=O)CCC(=O)N(O)CCCCCNC(=O)CCC(=O)N(O)CCCCCN [Deferoxamine mesylate],0.0549 ± 0.00064,0.054 ± 0.0048,0.0561 ± 0.0031,0.0487 ± 0.0017,0.0567 ± 0.0044,0.0625 ± 0.00017,0.139 ± 0.015,0.141 ± 0.027,0.1754 ± 0.0017,0.113 ± 0.046,0.0677 ± 0.0037
Oc1c(I)cc(Cl)c2cccnc12 [Clioquinol],0.0473 ± 0.0055,0.0429 ± 0.0016,0.0409 ± 0.00085,0.0461 ± 0.0025,0.0417 ± 0.00053,0.0513 ± 0.0023,0.0601 ± 0.0098,0.0661 ± 0.016,0.0685 ± 0.0091,0.0741 ± 0.02,0.0669 ± 0.011
CCN1CC(CCN2CCOCC2)C(c2ccccc2)(c2ccccc2)C1=O (stereo not drawn) [Doxapram hydrochloride],0.234 ± 0.0045,0.284 ± 0.0045,0.248 ± 0.004,0.199 ± 0.018,0.205 ± 0.016,0.1315 ± 0.0013,0.309 ± 0.091,0.426 ± 0.072,0.54 ± 0.012,0.394 ± 0.016,0.339 ± 0.014
NC(=O)N/N=C/c1ccc([N+](=O)[O-])o1 [Nitrofural],0.044 ± 0.00072,0.0426 ± 0.00078,0.04193 ± 0.00015,0.044 ± 0.0018,0.042 ± 0.00045,0.0427 ± 0.00084,0.0898 ± 0.0054,0.0756 ± 0.0054,0.0529 ± 0.0016,0.0532 ± 0.0056,0.0522 ± 0.00076
C[N+]1(CCCCC[N+]2(C)CCCC2)CCCC1 [Pentolinium bitartrate],0.24 ± 0.0027,0.282 ± 0.017,0.275 ± 0.0033,0.202 ± 0.014,0.1794 ± 0.0012,0.143 ± 0.0032,0.296 ± 0.037,0.424 ± 0.02,0.515 ± 0.11,0.415 ± 0.011,0.361 ± 0.006
CC[C@H](C)C(=O)O[C@H]1C[C@H](O)C=C2C=C[C@H](C)[C@H](CC[C@@H](O)C[C@@H](O)CC(=O)O)[C@H]21 [Pravastatin],0.229 ± 0.013,0.309 ± 0.0081,0.297 ± 0.013,0.222 ± 0.024,0.185 ± 0.019,0.152 ± 0.0073,0.323 ± 0.015,0.37 ± 0.059,0.455 ± 0.03,0.4188 ± 0.0036,0.337 ± 0.026
Cc1ncc(CO)c(CO)c1O [Pyridoxine hydrochloride],0.258 ± 0.0075,0.302 ± 0.013,0.2532 ± 0.0016,0.238 ± 0.034,0.174 ± 0.0032,0.168 ± 0.017,0.344 ± 0.1,0.37 ± 0.022,0.544 ± 0.025,0.428 ± 0.0097,0.32 ± 0.013
CC(=O)OCC(=O)[C@@]12OC(C)(C)O[C@@H]1C[C@H]1[C@@H]3C[C@H](F)C4=CC(=O)C=C[C@]4(C)[C@@]3(F)[C@@H](O)C[C@@]12C [Fluocinonide],0.229 ± 0.0095,0.279 ± 0.012,0.275 ± 0.01,0.195 ± 0.015,0.213 ± 0.041,0.163 ± 0.037,0.434 ± 0.046,0.505 ± 0.0079,0.499 ± 0.058,0.432 ± 0.041,0.344 ± 0.033
NC(=O)OCC(O)COc1ccc(Cl)cc1 (stereo not drawn) [Chlorphensin carbamate],0.251 ± 0.011,0.287 ± 0.016,0.2846 ± 0.0028,0.245 ± 0.022,0.2014 ± 0.002,0.162 ± 0.0045,0.364 ± 0.046,0.379 ± 0.024,0.523 ± 0.01,0.416 ± 0.019,0.366 ± 0.023
